# In ChEMBL document CHEMBL1201862, “PubChem BioAssay data set” (2004):
# Among all 150,000 compounds or so, about 6,500 (4.3%) were called active. Another 12% or so got no clear call; they are omitted. No cut-off for these calls is given here. Shown is part of a subset that was picked to be rich in actives.
# Biological target: T1, 15-hydroxyprostaglandin dehydrogenase [NAD(+)] (Homo sapiens) (UniProt P15428)
# T1 sequence (whole entry): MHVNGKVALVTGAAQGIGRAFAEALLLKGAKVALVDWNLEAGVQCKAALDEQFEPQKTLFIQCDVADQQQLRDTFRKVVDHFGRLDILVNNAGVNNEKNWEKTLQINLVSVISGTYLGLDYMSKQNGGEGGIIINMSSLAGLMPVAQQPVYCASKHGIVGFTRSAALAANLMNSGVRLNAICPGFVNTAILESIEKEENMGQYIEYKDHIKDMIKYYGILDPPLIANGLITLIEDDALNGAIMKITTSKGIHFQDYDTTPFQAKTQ
row,SMILES,Potency
1,O=C(/C=C\c1ccco1)Nc1nc(-c2ccccc2)cs1,inactive
2,O=C(O)c1cc(/N=N/c2ccc(S(=O)(=O)Nc3ccccn3)cc2)ccc1O,15.8 µM (active)
3,O=C(O)c1cc(/N=N\c2ccc(S(=O)(=O)Nc3ccccn3)cc2)ccc1O,14.1 µM (active)
